Laboratory results published in PubChem BioAssay AID1347423 (Functional Genomics Laboratory (NCATS/FGL), 2020).
About 210 (0.4%) of roughly 52,000 sequences were called active.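 The calls were made as follows: active = gene whose silencing raises cell survival under the drug, median off-target-corrected z-score across its silencing RNAs 2 or more; inactive = the rest.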 The full list was thinned out, with actives kept by preference.

Assay: Resistance to Poly (ADP-Ribose) Polymerase inhibitor: Gene Identification via Genome-wide siRNA Screen
Settings: mouse BRCA2 R2336H ES cells, olaparib, CellTiter-Glo viability; active compounds read high
How it was run: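 Genome-wide siRNA screen (3 siRNAs/gene, 20 nM) in mouse ES cells carrying hypomorphic BRCA2 R2336H; olaparib 500 nM added 48 h post-transfection, CellTiter-Glo viability 72 h later. Normalized to plate-median negative control; MAD z-scores, gene median, seed-adjusted.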

Row | Sequence | z-score
1 | GCUUGAUCAACAAGUGGAGTT against Nup62 | -1.64 (inactive)
2 | GCCUGCUCUUGAAGGAUAATT against Ptpn9 | 1.13 (active)
3 | GGCGAAUUAUUGAAAACGUTT against Actr8 | 3.41 (active)
4 | GCUCGUCUAUGCUAUUUCUTT against Fath | 0.81 (active)
5 | GUCAUCAAACUAGGUGCUGTT against Olfr584 | 5.09 (active)
6 | CCUAUGUCAUCAUUGGAGUTT against 2310005G13Rik | 0.537 (inactive)
7 | GCAAGUCCUACAAUACAACTT against Tk1 | -0.837 (inactive)
8 | GGAAAUAAGACUCAGGUCATT against Gtf2a1 | -1.44 (inactive)
9 | GGCAGUGGCUUGGAUAAAUTT against 5730457F11Rik | 2.83 (active)
10 | GGGAUGUAUUAGUGAAAGGTT against Dm15 | -0.213 (inactive)
11 | GCCAAUGAUGUAGCAAAUUTT against Slc20a1 | 2.1 (active)
12 | CCUAUCUUUACCACAUAGATT against 9030624J02Rik | -0.939 (inactive)
13 | GGUUUUAGAAGGGAAACAUTT against Ppp2r2c | -0.761 (inactive)
14 | GGUGUGACACCUAAGAUGATT against AW212607 | 1.39 (inactive)
15 | GAUUACAGACAGUGGAAAATT against Ndufb3 | 0.951 (inactive)
16 | GCUCUACUGCUUCCUUGUUTT against Olfr973 | -2.32 (inactive)
17 | GCUAGUUGGAGCUAGAUUATT against E130320D18 | 0.013 (inactive)
18 | GGUGUUUAAAGAUUUCGUUTT against Dhrs2 | 0.996 (inactive)
19 | CGAAGUUCAUUCCUGUCUATT against Myf6 | -0.688 (inactive)
20 | GCUGAAAUCAGAAGCUAACTT against Casc3 | 0.845 (inactive)
21 | GGAGAUGGCUUCUCUCUCGTT against Rarg | 1.37 (active)
22 | GGAAUUUUCUAUAGUCCGGTT against Flrt2 | 0.268 (inactive)
23 | CCUGGUAACAGUCAUAAAUTT against Lhfpl2 | -0.196 (inactive)
24 | GCGAACUCCUCUUUAGGCATT against Chrng | -0.258 (active)
25 | GGUCAUAGGUACGUAUCCGTT against 6430529G09Rik | -0.0313 (inactive)
26 | GGAUGAUACUUCAUUACACTT against Ankrd12 | -0.613 (inactive)

Row | Sequence | z-score
27 | GGAAGGAAGAGAAAAACAATT against D11Ertd730e | -1.34 (inactive)
28 | GGCAAAGUGAUAUUUUCAATT against Slc6a12 | 1.85 (active)
29 | GGAGACUCAGGAAAAAAUUTT against Olfr1424 | 0.238 (inactive)
30 | GGACAAGGAUGCAAUUAUCTT against 4833427G06Rik | -2.12 (inactive)
31 | CGGCAGUGUUAAAACAUGATT against Fgfr2 | 0.114 (inactive)
32 | CGACAUGUAAAACUAUUGUTT against BC034097 | 0.0442 (active)
33 | GGCAAAAGUGGUUAUUGAATT against Itga6 | 3.02 (active)
34 | GCAUAUGGUCCACUAAAAATT against Kcnj4 | 0.316 (inactive)
35 | GGAAUGUGUUAUGGUGAUUTT against Mgl2 | -0.346 (inactive)
36 | GCGGCAUAAGUCCAAGCACTT against Crk7 | -1.76 (inactive)
37 | GGAACACCGAACAUAAAUATT against Gm610 | -0.526 (inactive)
38 | GGAUUUCCUGGAAAAUUCCTT against Siat8a | 0.62 (inactive)
39 | GCUUUUGAUCCACAGAUUUTT against Prss33 | 2.34 (active)
40 | GGACAAAGAAGACUCCCGATT against Dpf2 | 0.386 (inactive)
41 | GCUACUCAUGCUAGAUGACTT against Gba | 1.64 (inactive)
42 | GGAGUACCUGGACAUUGUGTT against 1110032N12Rik | 0.677 (inactive)
43 | GGAGAACUGUCAGAACGAGTT against Gpx2 | -2.7 (inactive)
44 | GGCAAAUGGUCUUUAUGCATT against Zfp606 | -0.699 (inactive)
45 | CCAUAUCCGUAGGUAUAUCTT against Htr2a | 1.02 (inactive)
46 | GGCCCUUCCCAAAGUAUUATT against Mup3 | 0.32 (inactive)
47 | CCUCUCCUACACUUCAAAATT against Cmya4 | 0.746 (inactive)
48 | GGAGCAACAGCCAAAUACCTT against 1700001F22Rik | 0.124 (inactive)
49 | GGGAAAUGUGUGUUAUCUGTT against Rnf126 | 1.17 (inactive)
50 | GGCUCAAGGACAGAUGAUGTT against Tra1 | -0.94 (inactive)
51 | GGAUUCCCUAUCCCAUACCTT against Araf1 | 4.36 (active)
52 | GGAAAUUUCUUAGCACGAATT against Ppp4r1 | 0.667 (inactive)

Row | Sequence | z-score
53 | GGAUCCUUCAGCAUUCUUATT against Egr2 | -0.406 (inactive)
54 | CCUGGAAAGACUCUCGGAGTT against Cln2 | -0.492 (inactive)
55 | GGAGGAUACCUUCUUCUACTT against Mta3 | 0.46 (inactive)
56 | CCCGGAACUUAACUCUGUATT against LOC381438 | -0.264 (inactive)
57 | GCCUCAAAACUUCUUGUUCTT against Mxd3 | 0.892 (inactive)
58 | GACAAGACAAGUUUUGGUATT against Elmo1 | -0.497 (inactive)
59 | GCAGUCUGGUUCUCUCAAATT against Cryl1 | 2.21 (inactive)
60 | GGGAGAAGAAGAUACACCATT against Usp47 | 2.16 (active)
61 | GGAUUUGGCCAACUCACCCTT against Acpp | 0.16 (active)
62 | GGAUGUUAUAAGAUUGCGUTT against Rnf170 | -0.646 (inactive)
63 | CCAUUGCCAACAACUAGAUTT against Ela3b | 2.87 (active)
64 | GCCUUUAUAGUCUUAAGCATT against 2810475A17Rik | -1.55 (inactive)
65 | CCUACUACCUCUGUCAACATT against Nme4 | 1.46 (inactive)
66 | GCCAUUAAUCUCACAUGUATT against A930001N09Rik | -0.871 (inactive)
67 | GGGUCCAUUGUCAAUGUCUTT against Cbr2 | -0.721 (inactive)
68 | GGAUGUUCAUCUAUUUCUUTT against Mja1l | -0.191 (inactive)
69 | GCCUACAGAGUCUUAGUUATT against 2400003B06Rik | 0.0277 (inactive)
70 | GCCCGACAGGAGAUAUUUATT against B230340J04Rik | -1.19 (inactive)
71 | GGAGAACACUUUAAUGCUGTT against 9230106D23Rik | 0.667 (inactive)
72 | GGUAGAGGUUAAGACGAUCTT against C330023D02Rik | -0.997 (inactive)
73 | GGAGAGAAAGAAGUUGUUGTT against Lcn5 | 2.43 (inactive)
74 | GGGCCUAUAUAACAUCUUGTT against Usp11 | 0.581 (active)
75 | GGAGGAAAGAAUGUGUAAATT against Birc3 | -0.544 (inactive)
76 | GGACCUAGAGGAAGUGAAATT against Apoa1 | 2.05 (active)
77 | CGAUGACAUCAGGAUUGUUTT against Gpr128 | 1.23 (active)
78 | GCUGAAACCUCAUGAGGAGTT against Ptpn9 | 3.06 (active)

Row | Sequence | z-score
79 | GGUGCAGUUUAAGAGAGAATT against C630016B22Rik | 0.153 (inactive)
80 | GCAGGUGCCAACAUUAUUGTT against 0610039C21Rik | 1.5 (inactive)
81 | GGAAGAGAAAGACCUGAGATT against Glra1 | -0.8 (inactive)
82 | CGAUGAGAUGCGUAUUGAGTT against Card11 | -0.977 (inactive)
83 | CACGGGCAUCCUUGACUCCTT against Mbp | 0.994 (inactive)
84 | GGUCAUUGGUCGCUGGUCATT against Gzmm | 1.22 (inactive)
85 | CCUUAGUUAGAAAUGUUGATT against Xkh | 0.357 (inactive)
86 | CGCAGACAGUUUGAGGCUGTT against 1700034P14Rik | -0.696 (inactive)
87 | GGUCAAUUCCCAUACCCUGTT against Trfr2 | 0.815 (inactive)
88 | GCUGUUGGUUUCUACUCACTT against Adam21 | 1.43 (active)
89 | GCUGAUGAAGGUGAUACGUTT against Pnma2 | 0.0302 (inactive)
90 | GAGCCUUCUAAGUCUGCACTT against Hist1h2bb | 0.996 (inactive)
91 | CCUUAUUUUACGGAACUGCTT against Olfr1018 | 0.819 (inactive)
92 | GGUGAAAACCCUAACAGUCTT against A130007F10Rik | 0.653 (inactive)
93 | GGUGGUCUAAGUCCUGACATT against Hmx1 | -0.564 (inactive)
94 | GGAGAAAAGGAUGUUGUUATT against 2310005P05Rik | 2.57 (inactive)
95 | CCCACUUAUAUAUGUAGUUTT against 2410187C16Rik | -0.391 (inactive)
96 | GCCAUAUACAGGUUCAAAGTT against Msh6 | 0.613 (inactive)
97 | GCUAGGAAGAGAGUGAUCUTT against Alg1 | -0.838 (inactive)
98 | GCUAGAACAGCAAAAAAAATT against Scgb3a1 | 0.00969 (inactive)
99 | GGAAAUGCCUUCAGAAAUUTT against Slc9a3r1 | 0.863 (inactive)
100 | CCUGCCUUUUCCUAAUGAATT against Ovca2 | 0.573 (inactive)
101 | GGACAAGUUGUUGGACUACTT against Smarca3 | 1.04 (active)
102 | GCAAUCAUUAAGCAGAUCATT against Prkce | -2.49 (inactive)
103 | CCAACUUUCUCUUAGGAAATT against Gm580 | 0.9 (inactive)
104 | GGGCAUACAUAUAACCUAUTT against Plekhc1 | 0.785 (inactive)
